TDP1 cell noCPT: qHTS for Inhibitors of human tyrosyl-DNA phosphodiesterase 1 (TDP1): qHTS in cells in absence of CPT. AID 686978, 2013. DT40 Tdp1-/- hTDP1 cells, no CPT, ATP luminescence, 48 h. 420,000 compounds, 15% hits. Potency, µM (titrated, usually from 46.2 µM), actives largely listed as inhibitors; also: nearly all actives have a fitted effect of over 55% in size
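Growth kinetics read by CellTiter-Glo luminescence after ≥48 hr at 37 °C. Cells: DT40 Tdp1-/- stably carrying human TDP1, 400 per well, compound exposure in the absence of CPT (DMSO vehicle).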
ClpP mod: qHTS Assay for Activators of ClpP; ATP-dependent Clp protease proteolytic subunit (Bacillus subtilis (strain 168)), P80244; purified B. subtilis ClpP, FRET peptide cleavage, 20 min; Potency, µM (series often up to 57.5 µM); 340,000 compounds, 1.9% hits; AID 651965, 2013; active = well fitted falling curve with a large enough effect; inconclusive = small, poorly fitted or top-dose-only effect; inactive = no such curve, though single readings can be large or run the other way; also: the source files actives as falling curves though it sought activators and does not explain the sign; nearly all actives have a fitted effect of over 65% in size
Target sequence (P80244 whole entry, looked up): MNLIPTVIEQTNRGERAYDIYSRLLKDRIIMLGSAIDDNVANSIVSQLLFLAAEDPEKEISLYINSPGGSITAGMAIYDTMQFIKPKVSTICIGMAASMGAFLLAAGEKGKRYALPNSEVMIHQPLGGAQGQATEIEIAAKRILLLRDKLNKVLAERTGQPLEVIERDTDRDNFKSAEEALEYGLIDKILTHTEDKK
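ClpP 10 microg/mL final, pH 8 Tris/KCl buffer with BSA, glycerol, Tween-20; compound pinned in; FRET-FV substrate; RT 20 min; Ex320/Em430; ΔFRET vs ADEP 5.8 microM, DMSO, no enzyme.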
TDP1 cell CPT: growth inhibition of DT40 Tdp1-/-;hTDP1 cells with camptothecin (screen for TDP1 inhibitors); chicken DT40 Tdp1-/-;hTDP1 cells + 20 nM CPT, ATP luminescence, 48 h; Potency, µM (titrated, usually from 46.2 µM), actives largely listed as inhibitors; 420,000 compounds, 12% hits; also: nearly all actives have a fitted effect of over 55% in size
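Chicken DT40 Tdp1-/- cells complemented with human TDP1, 400 cells/well, exposed to compounds plus 20 nM camptothecin for at least 48 h at 37 C; viability read as ATP content by CellTiter-Glo luminescence.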
TDP1 inh: blocks human tyrosyl-DNA phosphodiesterase 1 | Q9NUW8 | recombinant TDP1, AlphaScreen DNA substrate cleavage | Potency, µM (highest dose often 130 µM), most hits filed as inhibitors | 350,000 compounds, 0.28% hits | AID 485290; also: nearly all actives have a fitted effect of over 40% in size
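AlphaScreen read-out: signal falls as enzyme removes the 3' tyrosine-FITC from a 5'-biotinylated DNA oligo (15 nM, 5 min, RT). Enzyme was E. coli-made recombinant Tdp1 at 1 nM, exposed to compound for 15 min beforehand; beads 10 ug/ml, 10 min.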
Of the large screens only hits and unclear results are named; the others gave an inactive call; ! = repeats disagree. Only some compounds are listed: those with a hit (about 17% of all), similar ones and a draw of the others. Unless noted, calls follow the shape of the dose curve; as a rule, active = well fitted curve in the direction sought with a large enough effect; inconclusive = small, poorly fitted or top-dose-only effect, or another doubt; inactive = no such curve, though single readings can be large; an effect the other way counts as inactive or inconclusive.

O=C(NCCCCCCNC(=O)OCc1ccccc1)OCc1ccccc1	none (no result: TDP1 inh)
COc1ccc(CCNC(=O)C2CCCN(C(=O)N(C)C)C2)c(OC)c1 (stereo not given)	none
Cc1cc(-c2ccccc2)c2ccc(NC(=O)C(C)(C)C)nc2n1	TDP1 cell noCPT 15µM, TDP1 cell CPT 21µM (no result: TDP1 inh)
COc1cc(OC)cc(C(=O)NCC(=O)OCC(=O)c2cc(C)n(Cc3ccco3)c2C)c1	TDP1 cell noCPT inconclusive, ClpP mod 10µM, TDP1 cell CPT inconclusive
CN1CCN(c2ccccc2NC(=O)c2sc3ccccc3c2Cl)CC1	TDP1 cell noCPT 20.6µM, TDP1 cell CPT inconclusive (no result: ClpP mod)
CCC(=O)/C=C1/Sc2ccccc2N1CC	TDP1 cell noCPT inconclusive, TDP1 cell CPT inconclusive
O=C(/C=C/c1ccccc1)NNC(=O)c1ccco1	none (no result: ClpP mod)
Cc1cc([N+](=O)[O-])ccc1NC(=O)c1cccc(NC(=O)C(C)C)c1	TDP1 cell noCPT 23µM, TDP1 cell CPT inconclusive
CC(C)(C)OC(=O)NCc1ccc(NC(=O)c2nc[nH]c2C(=O)NCCCCCCNC(=O)c2[nH]cnc2C(=O)Nc2ccc(CNC(=O)OC(C)(C)C)cc2)cc1	TDP1 cell noCPT 5.8µM, TDP1 cell CPT 5.8µM
COc1cccc(N=C2CC(C)(C)CC(=O)/C2=C(/O)c2ccccc2)c1	none (no result: ClpP mod)
COc1ccc(S(=O)(=O)NC(C)C(=O)N2CCCC2)cc1C (stereo not given)	none (no result: ClpP mod)
CC(CNC(=O)c1ccc2nc(Cc3ccccc3)oc2c1)c1ccccc1 (stereo not given)	TDP1 cell noCPT 16.4µM, TDP1 cell CPT inconclusive
O=C(NCc1ccc2c(c1)OCO2)c1cc(-c2ccccc2)nn1CC1CC(c2cccnc2)=NO1 (stereo not given)	none (no result: TDP1 inh)
O=C(CCN1C(=O)c2ccccc2C1=O)N1CCN(c2ccccn2)CC1	none
CCOC(=O)CSc1nc(C2CC2)cc(-c2ccc(F)cc2)c1C#N	TDP1 cell CPT inconclusive
Cc1ccc(Cn2c(SCC(=O)NCc3ccccc3Cl)nc3ccsc3c2=O)cc1	TDP1 cell noCPT 20.6µM, TDP1 cell CPT inconclusive
CC(=O)Nc1ccc(OS(=O)(=O)c2cc(Cl)ccc2C)cc1	TDP1 cell noCPT 14.6µM, TDP1 cell CPT 20.6µM
COC(=O)c1cc2c(-c3ccccc3)cc3ccccn3c-2c1C(=O)OC	TDP1 cell noCPT inconclusive, TDP1 cell CPT inconclusive
O=C(NC(=S)NNC(=O)c1ccccc1O)c1ccco1	TDP1 cell noCPT 18µM, TDP1 cell CPT 21µM
COc1ccc(C2CC(=O)c3cc(-c4nc(-c5ccc(Cl)cc5)cs4)c(=O)[nH]c3C2)cc1 (stereo not given)	none
Cc1cnc(C)c(Nc2nc(C(N)Cc3ccc(F)cc3)cs2)n1 (stereo not given)	TDP1 cell noCPT inconclusive, TDP1 cell CPT 26µM (no result: TDP1 inh)
CCCN(C(=O)C(=O)Nc1ccc2nc3n(c(=O)c2c1)CCCCC3)c1ccc(OCC)cc1	TDP1 cell noCPT 13µM, TDP1 cell CPT 13µM
COc1cc2c(cc1NC(=O)c1cccc(Br)c1)CCCC2	TDP1 cell noCPT 16.4µM, TDP1 cell CPT inconclusive
CC1CCCN(CCCNC(=O)c2ccc3c(c2)N(Cc2ccccc2F)C(=O)c2ccccc2S3(=O)=O)C1 (stereo not given)	TDP1 cell noCPT 15µM, TDP1 cell CPT 23µM
CCCCNc1nc(-c2ccccc2)c(C(=O)OCC)cc1C#N	TDP1 cell noCPT 23µM, ClpP mod inconclusive, TDP1 cell CPT inconclusive (no result: TDP1 inh)
CCN(CC)S(=O)(=O)c1ccc2c(c1)c(=O)c(C(=O)NCc1ccc(Cl)cc1)cn2C	TDP1 cell noCPT 9.2µM, TDP1 cell CPT 10µM
C[C@H]1[C@@H](Cc2cc(Cl)cc(Cl)c2)N(c2ccccc2)c2ccccc2CN1Cc1ccccc1	TDP1 cell CPT inconclusive (no result: TDP1 inh)
O=C(CC1SC(=O)N(c2ccccc2)C1=O)Nc1ccc(Cl)cc1 (stereo not given)	TDP1 cell noCPT 20.6µM, TDP1 cell CPT 7.31µM
O=C1CCCN1CCCNc1nc(NCc2cccs2)nc2ccsc12	TDP1 cell noCPT 16µM, ClpP mod inconclusive, TDP1 cell CPT 21µM (no result: TDP1 inh)
